Laboratory results reported in PubChem BioAssay AID720519 (National Center for Advancing Translational Sciences (NCATS), 2013).
Results filed as inconclusive are left out. Calls come from the whole dose curve; as a rule, active = well fitted activation curve with a large enough effect; inconclusive = small, poorly fitted or top-dose-only effect; inactive = flat fitted curve, though single readings scatter.

experiment: qHTS for Inhibitors of Cell Surface uPA Generation: Confirmatory Assay for Cherry-picked Compounds; details: cell surface uPA activity generation, qHTS confirmation; series mostly up to 115 µM; inhibition: at the top concentration; note: 0% is about no effect
Procedure, shortened: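 RAW 264.7 cells at 4000/well, incubated overnight, then treated with compounds. After 24 h at 37 C, viability was read by ATPlite luminescence. An increase in signal indicates blocked uPA-dependent LF entry.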

inhibition, inactive:
CCOc1ccc(-c2n[nH]c(=S)n2Cc2ccccc2)cc1 -0.435%
COc1ccc(-c2cccc(-c3cc(=O)oc4cc(OC)c(OC)c(OC)c34)c2)cc1 -2.12%
CCCCN(CC(=O)NCc1ccc(F)cc1)C(=O)c1ccco1 1.54%
O=C(Cn1cnc2c(OCc3ccccc3)ncnc21)NCCCN1CCCC1=O -2.76%
Cc1ccc(C2=NS(=O)(=O)N(C)C(C(=O)NC3CCCC3)=C2)cc1 -1.27%
COc1ccc(C(=O)CC2(C(=O)O)CCCCC2)cc1 -1.31%
Cc1cccc(NC(=O)C2CCCN(S(=O)(=O)c3cccc4cccnc34)C2)c1 (centres undefined) -1.96%
CC(=O)c1ccc(N=C2SCCCN2C(=O)C2CCCCC2)cc1 -2.64%
O=S(=O)(NCCc1ccccc1F)c1cccc(S(=O)(=O)N2CCOCC2)c1 -3.02%
O=C(CCCC(=O)N1CCN(c2ccccc2F)CC1)c1ccccc1 -0.97%
COc1ccc([C@H]2[C@H](C(=O)OC(C)(C)C)N3N=Cc4ccccc4C3C23C(=O)c2ccccc2C3=O)cc1OC (some centres undefined) -3.34%
COCc1cc(C)nc2sc(C(=O)Nc3nccs3)c(N)c12 -1.16%
CC(=O)[C@@]1(O)[C@H](C)CC2C3CC=C4CC(OP(=O)(O)O)CC[C@]4(C)C3CC[C@@]21C (some centres undefined) 0.812%
CCOc1ccc(C(=O)NCC(=O)N2CCN(C/C=C/c3ccccc3)CC2)cc1OCC -1.3%
CC(=O)Nc1c2c(nn1-c1cccc(C)c1)CSC2 -0.352%
O=C(NCc1ccc2c(c1)OCO2)c1ccccn1 -0.59%
CC1(C)CC(=O)C([N+](=O)[O-])=C(NCCCC(=O)O)C1 1.47%
CC1C2=C(CC(C)(C)CC2=O)NC2=C1C(=O)CC(C)(C)C2 -0.241%
Fc1ccc(CNc2ccccn2)cc1 -1.78%
N#Cc1ccccc1Sc1ccccc1C(=O)Nc1ccc(Br)cc1 -2.89%
Cc1ccc(-c2nc(CS(=O)(=O)CC(=O)NCc3cccc(F)c3)c(C)o2)cc1 0.286%
C[N+]1(CC(O)c2ccccc2)CCCCCC1 (centres undefined) -0.146%
COC(=O)C1C(=O)c2c([nH]c(C(=O)OC3CCCCC3)c2C)CC1C (centres undefined) -0.386%
CN(C)CCNC(=O)Nc1ccc([N+](=O)[O-])cc1 -1.38%
Cc1ccc(S(=O)(=O)Nc2nc(C)cc(N/N=C/c3ccc(O)cc3)n2)cc1 -3.07%
COc1ccc(N2CCN(S(=O)(=O)c3ccc4c(c3)NC(=O)CS4)CC2)cc1 -0.636%
CCCc1nc2c(=O)n(C)c(=O)[nH]c2n1CCC 1.04%
C[C@H](CO)N1C[C@H](C)[C@@H](CN(C)C(=O)Nc2ccccc2)Oc2ccc(NC(=O)Cn3cnnn3)cc2C1=O -0.16%
CCN(CC)CCCNC(=O)c1cn(C)c(=O)c2c1c1ccccc1n2C 5.19%
CCOc1cc(C)c(S(=O)(=O)N2CCCCC2)cc1C -2.77%
C=CCn1c(SCc2ccc(C(=O)NCCO)cc2)nc2ccccc2c1=O -1.7%
CS/C(=C\[N+](=O)[O-])Nc1ccccc1 -3.31%
CCN(CC)c1c([N+](=O)[O-])c(=O)sc2ccccc12 -1.46%
COc1ccc(C(=O)OCC(=O)N(C)C2CCS(=O)(=O)C2)cc1S(=O)(=O)N(C)Cc1ccccc1 (centres undefined) 0.424%
COCc1c(C(=O)Nc2nc(C)cs2)oc2ccccc12 -3.41%
Cc1cnc(CNC(=O)C2CCC(=O)N(CCc3cccc(F)c3)C2)[nH]1 (centres undefined) -1.62%
CC/C(=N\Nc1ccccc1[N+](=O)[O-])c1ccc(O)cc1 -2%
O=C(c1cc([N+](=O)[O-])cc([N+](=O)[O-])c1)N(c1ccccn1)c1ccccn1 -1.86%
CCC1Nc2ncnc(N3CCCCC3)c2N(Cc2ccc(Cl)cc2)C1=O (centres undefined) -0.906%
